From PubChem BioAssay AID743269 (The Scripps Research Institute Molecular Screening Center, 2014)
Out of some 370,000 compounds screened, about 2,400 (0.65%) were called active. Only a selection was taken, and actives are over-represented in it overall. Unmarked numbers belong to inactive results.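 The calls were made as follows: active = inhibition above the screen-wide mean plus 3 SD (cut at about 13% in these data); inactive = the rest.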

test system: HIV-1 integrase (with human LEDGF/p75); experiment: blockers of LEDGF/p75-dependent integrase strand transfer – biochemical, TR-FRET, high throughput, primary screen (AID 743269); conditions: TR-FRET IN-LEDGF/p75 DNA integration, Eu/Cy5; at 3.7 µM; hits give high values;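 also: signal is the Cy5 over europium emission ratio at 671 and 618 nm; 0% = plate median of compound wells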

Compound	inhibition
CCOC(=O)[C@]12CCCCC/C=C\1N(Cc1ccc(OC)cc1)C(=O)[C@H]2CC(=O)NCc1ccc(C)o1	-2.04%
CC(C)CNC(=O)COC(=O)/C=C/c1ccco1	0.15%
C#CCNC(=O)C[C@H]1C[C@@]2(C(=O)OC)C(=C[C@H](C(C)C)O[C@@H]2C2CC2)N(Cc2ccco2)C1=O	0.25%
CCN(CC)C(=O)CC[C@H]1CC[C@]2(CCCN(Cc3ccc(Cl)cc3)C2)O1	3.81%
CC(CCN1CCC(C(O)(c2ccccc2)c2ccccc2)CC1)Oc1ccc([N+](=O)[O-])cc1Cl (centres undefined)	5.97%
Cc1cc(C)n2ncc(C(=O)Nc3ccc4c(c3)OCCO4)c2n1	1.44%
O=S1(=O)c2c(cccc2N2CC[C@H](O)C2)O[C@@H]2CCN1C2	1.21%
O=C(CSc1nnc2c(n1)[nH]c1ccccc12)NC1CCCCC1	4.55%
CCOC(=O)[C@]12CCCCC/C=C\1N(Cc1ccc(OC)cc1)C(=O)[C@H]2CC(=O)NCCCN1CCCC1=O	-3.19%
Cc1ccc(-c2cnc(NC(=O)CCC(=O)N(C)Cc3ccccc3)n2C)cc1	38.1% (active)
CCOCCOC(=O)C1=C(C)N(C)C(=O)NC1c1ccccc1F (centres undefined)	-1.24%
COc1c(O)cc2oc(-c3ccc(O)c(O)c3)cc(=O)c2c1O	34.7% (active)
O=S1(=O)c2ccc(Br)cc2OC[C@H](Cc2ccccc2)N1Cc1cn(Cc2ccccc2)nn1	-5.3%
COC(=O)[C@]12C[C@H](CC(=O)NCc3cccc4ccccc34)C(=O)N(CCc3ccc(OC)c(OC)c3)C1=C[C@H](C1CCCC1)O[C@@H]2C	3.8%
C#CCN([C@H](C(=O)OC)C(C)CC)S(=O)(=O)c1ccccc1Br (some centres undefined)	2.37%
CSc1nc(N)c(C#N)c(-c2ccccc2Cl)c1C#N	30.9% (active)
O=S1(=O)c2ccc(N3CCN(Cc4ccccc4F)CC3)cc2Oc2ccccc2CN1Cc1cn(Cc2ccc(Cl)cc2)nn1	3.58%
C=CCN1C(=O)[C@@H](CC(=O)NCC2CCCCC2)[C@]2(C(=O)OC)CCCCC=C12	0.59%
CC(=O)c1nc2ccccc2n1Cc1ccccc1	22.6% (active)
CC(CN1CCOCC1)OC(=O)c1ccc(C(C)(C)C)cc1 (centres undefined)	2.54%
CCOC(=O)N1CCN(C(=O)C[C@H]2C[C@@]3(C(=O)OC)C(=C[C@H](C(C)(C)C)O[C@@H]3C)N(Cc3ccc(Cl)cc3Cl)C2=O)CC1	-2.55%

Compound	inhibition
Cc1cc(C(=O)N/N=C/c2ccc(O)c([N+](=O)[O-])c2)c(C)n1-c1ccc(F)cc1	18.1% (active)
N#Cc1ccc(OC[C@@H](O)CN2CCC(C(O)(c3ccccc3)c3ccccc3)CC2)c(F)c1	1.07%
CC(CCN1CCC(C(O)(c2ccccc2)c2ccccc2)CC1)Oc1ccc(C(F)(F)F)cc1 (centres undefined)	-3.25%
O=S1(=O)c2ccc(Br)cc2OC[C@@H](Cc2ccccc2)N1Cc1cn(Cc2ccco2)nn1	5.73%
COc1ccc2c(c1)c(=Cc1ccc(N(C)C)cc1)c1cc(-c3ccccc3)[n+](C)n12	18.8% (active)
Cc1sc2ncnc(SCC(=O)Nc3ccc(CN4CCCC4)cc3)c2c1C	-2.64%
O=C1Nc2ccccc2OC1CC(=O)N1CCCCCCC1 (centres undefined)	0.2%
Cc1ccc(S(=O)(=O)/N=C2\C=C(NS(=O)(=O)c3ccc(C)cc3)C(=O)c3ccccc32)cc1	14.9% (active)
Cc1cc(C)cc(NC(=O)N2CCC(N(C)CCC(C)C)CC2)c1	3.5%
COc1ccccc1/C=C/C1=NC(=C\N(C)C)/C(=O)O1	-2.48%
CC(O)c1nc2ccccc2n1Cc1ccc([N+](=O)[O-])cc1 (centres undefined)	0.5%
CCCn1c(C)cc(-c2csc(NC(=O)CCc3nc4ccccc4c(=O)[nH]3)n2)c1C	5.25%
CC(C)N1CCCCC(NC(=O)c2ccc3ccccc3c2)C1=O (centres undefined)	0.96%
CCOC(=O)[C@]12CCCC3=C1N(CCC3)C(=O)[C@@H](CC(=O)N1CCSCC1)C2	4.16%
COCCNC(=O)Nc1ccc2nc(-c3ccco3)c(-c3ccco3)nc2c1	90.1% (active)
CN(CCc1ccccc1)C(=O)Cn1nc(-c2ccccc2)ccc1=O	-1.71%
CSc1ccc(-c2c(C#N)c(N)nc3c2c(C)nn3-c2ccccc2)cc1	-1.93%
Fc1ccc2nc(COCc3nc4ccc(F)cc4[nH]3)[nH]c2c1	0.7%
CC1C(=O)N(Cc2cn(Cc3ccco3)nn2)CCS(=O)(=O)N1Cc1ccc(-c2cccc(CO)c2)cc1 (centres undefined)	1.97%
Cc1ccc(/C=C/C(=O)Nc2ccc([N+](=O)[O-])c(NC(=O)/C=C/c3ccc(C)o3)c2)o1	24.3% (active)
CCOC(=O)c1c(C)oc2cc(Br)c(OCC(N)=O)cc12	-0.08%

Compound	inhibition
COc1ccc(CCNC(=O)CSc2nc3c([nH]2)c(=O)n(C)c(=O)n3C)cc1	0.75%
CCOc1ccc(NC(=S)NC(=O)/C=C/c2ccc(OC)cc2)c([N+](=O)[O-])c1	5.44%
Oc1cc(O)c2c(c1)OC(c1ccc(O)c(O)c1)C(O)C2 (centres undefined)	17.4% (active)
COc1ccccc1-c1cc(C(=O)NCCCn2ccnc2)no1	16.7% (active)
Cc1cc(C)cc(C(=O)NC(=S)Nc2ccc3[nH]c(=O)[nH]c3c2)c1	3.15%
CC(C)(C)OC(=O)NCCc1ccccc1/C=C/S(=O)(=O)NCc1ccc(F)cc1	-1.63%
Cc1cccc(NC(=O)C[C@H]2CC[C@H]3[C@@H](COc4ccc(NC(=O)Nc5ccccc5)cc4C(=O)N3C)O2)c1	1.61%
CCOC(=O)[C@]12CCCC=C1N(Cc1ccc(OC)cc1)C(=O)[C@@H]2CC(=O)N1CCOCC1	4.73%
CC1C(=O)N(Cc2cn(CC3CCCCC3)nn2)CCS(=O)(=O)N1Cc1ccc(-c2cccc(N(C)C)c2)cc1 (centres undefined)	5.48%
CCOC(=O)C1CCN(C(=O)C(C)(C)NC(=O)Nc2ccccc2Cl)CC1	-0.46%
O=C(OCC#CCSc1nnc(-c2ccco2)o1)c1ccc(F)cc1	-2.28%
CNC(=O)COc1ccc(S(=O)(=O)Nc2ccccc2)cc1	-0.9%
COc1ccc(Cn2cc(COC(=O)N(C)Cc3ccccc3)nn2)cc1	2.21%
C=C1C(C(C)C)N(C)C2=NC(c3ccccc3)CC(=O)N12 (centres undefined)	1.74%
COc1ccc(-n2c(SCC(=O)Nc3ccc4cn[nH]c4c3)nnc2-c2cccnc2)cc1	-0.62%
CCn1c(=O)n2n(c1=O)[C@@]1(C=C3CCCC[C@H]32)N=C(NC(=O)c2ccccc2)N(Cc2ccccc2)[C@H]1Cc1ccccc1	2.19%
COc1ccc(S(=O)(=O)N2CCCCC2)cc1C(=O)NC1CCS(=O)(=O)C1 (centres undefined)	19.8% (active)
Cc1ccc(-c2nn(-c3ccccc3)cc2/C=C2\SC(=S)N(CCCCCC(=O)O)C2=O)o1	13.6% (active)
CCOc1ccc(N(CC(=O)Nc2c(C)n(C)n(-c3ccccc3)c2=O)S(=O)(=O)c2ccc(Cl)s2)cc1	2.7%
COC(=O)c1cc(S(=O)(=O)N2CCN(c3ccccc3C)CC2)cn1C	-0.95%
COc1ccc(-c2c(C(C)=O)c(C)nc3sc4c(=O)n(-c5ccc(C)cc5)nnc4c23)cc1	-0.97%

Compound	inhibition
Cc1cc(C)c2nc(-c3ccco3)cc(C(=O)O)c2c1	57.2% (active)
CCOC(=O)c1ccn(-c2nc(-c3ccco3)cc(C(F)(F)F)n2)n1	-1.1%
CCOC(=O)c1ccc(NC(=O)c2c(N)n(C)c(=O)[nH]c2=O)cc1	-0.3%
CCOC(=O)/C(C#N)=C\c1c(C)cc(C)c(COC(C)=O)c1C	15.8% (active)
Cc1oc2c(c1C(=O)N1CCOCC1)C(=O)c1ccccc1C2=O	18.3% (active)
O=C(NCc1cccs1)C1CCCN(S(=O)(=O)c2ccc([N+](=O)[O-])cc2)C1 (centres undefined)	4.07%
COC(=O)C1CN(CCc2ccccc2)CCS(=O)(=O)N1Cc1cccc(Cl)c1 (centres undefined)	0.85%
COc1ccc(Cn2ccc3ccc(-c4ccc5ccn(Cc6ccccc6C)c5c4)cc32)cc1	-3.41%
C=CCN1[C@@H](Cc2ccccc2)COc2cccc(N3CCSCC3)c2S1(=O)=O	1.03%
CCOC(=O)[C@]12CCCC=C1N(Cc1ccc(OC)cc1)C(=O)[C@@H]2CC(=O)NCc1cccs1	0.74%
CCOc1cccc(=O)c2c(C)n(CC3CCCO3)c(C)c12 (centres undefined)	19.8% (active)
COC(=O)[C@]12C[C@H](CC(=O)N3CCOCC3)C(=O)N(Cc3ccc(Cl)cc3Cl)C1=C[C@H](C(C)C)O[C@@H]2C1CC1	-2.5%
O=C(CSc1nnc(-c2ccccn2)n1-c1ccc(Cl)cc1)Nc1ccccc1-c1ccccc1	-2.85%
CCc1cc2c(SCC(=O)Nc3ncc(Cl)c(C)c3Cl)ncnc2s1	44.2% (active)
CCCC[C@H]1C2CC(OC(=O)NCc3ccccc3)C(C2)[C@H]2CCCCN21 (some centres undefined)	-3.96%
COc1ccc(C(=O)C(C)OC(=O)c2cccc(S(=O)(=O)Nc3c(C)n(C)n(-c4ccccc4)c3=O)c2)cc1 (centres undefined)	1.63%
Cc1cc(=O)[nH]c(SCC(=O)Nc2ccc(Cl)cc2C)n1	0.96%
Cc1ccc(-n2c(SCC(=O)Nc3cccc4ccccc34)nnc2-c2ccco2)cc1	1.78%
Cc1ccc(S(=O)(=O)N(C)C)cc1NC(=O)COC(=O)C1COc2ccccc2O1 (centres undefined)	1.74%
CC(=O)c1cc(-c2ccc3ccccc3c2)c(=O)n2c1CCC2	0.07%
Cc1ccccc1NC(=O)COC(=O)c1ccc(Sc2ncn[nH]2)c([N+](=O)[O-])c1	-3.54%
